Reference: PubChem BioAssay (NCATS)
Results filed as inconclusive are left out. Where a call stands in place of a potency, no number is given. Activity calls are given as the source filed them. Calls follow the shape of the dose curve; as a rule, active = well fitted cell-killing curve with a large enough effect; inconclusive = small, poorly fitted or top-dose-only effect; inactive = flat fitted curve, though single readings scatter.

assay: qHTS of pediatric cancer cell lines to identify multiple opportunities for drug repurposing: Primary screen for U-2 OS cells (AID 1347096); conditions: U-2 OS viability, CellTiter-Glo luminescence, 48 h; series mostly up to 46 µM; also: nearly all actives have a fitted effect of over 50% in size
Excerpt: Drug repurposing or repositioning has been offered as a strategy for drug development in oncology programs. This approach has special potential for childhood cancers and other rare or orphan diseases, where the expected return on new drug development has been a disincentive to pharmaceuticals.
In this project we exploit the poly-pharmacology of drugs to discover new indications via phenotypic screening of a panel of 19 well-characterized cell lines derived from solid tumors seen in children and adolescents. The goal is to identify approved drugs with previously unrecognized anticancer properties that has the potential to reveal new mechanisms and biological processes involved in carcinogenesis or drug resistance. We employed a titration-based paradigm (quantitative high-throughput screening or qHTS), where all compounds were tested at multiple concentrations for their effect on cell viability. Concentration-response curves (CRCs) were derived directly from the primary screen, and both potency and efficacy values were used to identify compounds with robust bioactivity profiles. We screened the NIH Chemical Genomics Center (NCGC) Pharmaceutical Collection (NPC) and Mechanism Interrogation Plate (MIPE) small molecule collections of approved and investigational compounds against these cell lines; and measured metabolically active cells after 48 hours of compound treatment as a proxy for cell viability.
Assay Submitter: Nathalia J. Martinez, National Center for Advancing Translational Sciences, National Institutes of Health, Rockville, MD, USA; email: natalia.martinez@nih.gov
[1] Shen, M et al. Quantitative high-throughput phenotypic screening of pediatric cancer cell lines identifies multiple opportunities for drug repurposing. Oncotarget 2017 Dec 19;9(4):4758-4772. PMID 29435139.
The cells were obtained from University of North Carolina (UNC), Pediatric Preclinical Testing Program (PPT), and Coriell Institute (CI).
qHTS cell viability assay:
Cells were assayed in growth media at a density of 500-1,000 cells/well. Five microliters of cells were dispensed into 1,536-well, white, solid-bottom, TC-treated plates (Greiner Bio One) using a multidrop dispenser and incubated at 37 degrees C, 5% CO2, under a humidified atmosphere for 5 hours. Twenty-three nanoliters of compounds and controls (neutral control DMSO or positive control bortezomib at final concentration of 2.3 µM) were subsequently transferred by Kalypsys pintool. For primary screens, the MIPE collection was tested at 11-point dilutions (final concentrations range from 0.78 nM to 46 µM) and the NPC collection at 8-point dilutions (final concentrations range from 0.59 nM to 46 µM). Compounds tested in follow-up screens were assayed at 11-point dilutions. Cells were incubated for 48 hours, followed by addition of 3 µL of CellTiter-Glo (Promega). After a 15 min incubation at room temperature, samples were analyzed for luminescence intensity using a ViewLux High-throughput CCD imager equipped with clear filters.
Potency is read from the fitted curve at half-maximal effect.

Row | SMILES | Potency
1 | CC(C)(C)c1ccc(C(O)CCCN2CCC(C(O)(c3ccccc3)c3ccccc3)CC2)cc1 (stereo not given) | inactive
2 | COc1cc(Nc2ncc(F)c(Nc3ccc4c(n3)NC(=O)C(C)(C)O4)n2)cc(OC)c1OC | inactive
3 | CC(C)(C)NC(=O)Nc1cccc(Nc2ncc(F)c(NC(C)(C)CO)n2)c1 | inactive
4 | COc1ccc(Cc2ccc(NC(N)=O)cc2)cc1-c1cccc(Cl)c1 | inactive
5 | COc1cccc(-c2cc(=O)c3ccccc3o2)c1N | inactive
6 | COC(=O)C1=CO[C@@H](O)[C@@H]2C(CO)=CC[C@@H]12 | inactive
7 | CS(=O)c1ccc(-c2nc(-c3ccc(F)cc3)c(-c3ccncc3)[nH]2)cc1 (stereo not given) | inactive
8 | CC=CCC=CCCC(=O)[C@H]1O[C@@H]1C(N)=O | inactive
9 | CN[C@@H](C)C(=O)N[C@H]1CN(C(=O)CC(C)C)CC[C@H]2CC[C@@H](C(=O)NC(c3ccccc3)c3ccccc3)N2C1=O | inactive
10 | c1cc(-c2sc(-c3ccncc3)c(-c3ccncc3)c2-c2ccncc2)ccn1 | inactive
11 | COCCOc1nc(-c2ccc(Cl)c(Cl)c2)n(-c2ccc(NC(=O)CCl)cc2)n1 | inactive
12 | Cc1ccc(/C=N/NC(=O)c2ccccc2Oc2ccccc2)o1 | inactive
13 | CC(C)n1nc(-c2ccc3oc(N)nc3c2)c2c(N)ncnc21 | 148 nM (active)
14 | CC(C)(C)Cn1c(N)nc2ccc(-c3[nH]c(C(C)(C)C)nc3-c3ccc(F)cc3)nc21 | inactive
15 | O=C(CCc1ccc(O)cc1)c1c(O)cc(O)cc1O[C@@H]1O[C@H](CO)[C@H](O)[C@H](O)[C@H]1O | inactive
16 | O=C(OCC#CCSc1nnc(-c2cccc3ccccc23)o1)c1cc2ccccc2s1 | inactive
17 | CCNc1cc(NC2CCC(O)CC2)nc(Nc2ccc3c(ccn3Cc3ccccc3)c2)n1 (stereo not given) | inactive
18 | O=c1c(-c2ccc(O)cc2)coc2cc(OC3O[C@H](CO)[C@H](O)[C@H](O)[C@H]3O)cc(O)c12 (stereo not given in full) | inactive
19 | CO[C@H]1C(=O)[C@]2(C)[C@@H](OC)C[C@H]3OC[C@@]3(OC(C)=O)[C@H]2[C@H](OC(=O)c2ccccc2)[C@]2(O)C[C@H](OC(=O)[C@H](O)[C@@H](NC(=O)OC(C)(C)C)c3ccccc3)C(C)=C1C2(C)C | inactive
20 | CCN(CC)CCOC(=O)c1ccc(N)cc1 | inactive

Row | SMILES | Potency
21 | CC(=O)N[C@@H](CS)C(=O)O | inactive
22 | CC(C)=CC[C@@H](O)C1=CC(=O)c2c(O)ccc(O)c2C1=O | inactive
23 | O=C1NCC2(CCN(CCc3ccccc3)CC2)O1 | inactive
24 | O=C(O)C(O)Cc1ccc(O)c(O)c1 (stereo not given) | inactive
25 | CN(C)Cc1ccc(-c2nc3cccc4c3n2CCNC4=O)cc1 | inactive
26 | Clc1ccc(Cn2c(CN3CCCC3)nc3ccccc32)cc1 | inactive
27 | CC(C)(C)C(=O)Oc1ccc2c(c1)nc(NC(=O)c1cccc([N+](=O)[O-])c1)n2CCCO | inactive
28 | CC(=O)c1ccc(S(=O)(=O)NC(=O)NC2CCCCC2)cc1 | inactive
29 | CC(C)(Cc1ccc2ccccc2c1)NC[C@@H](O)COc1cccc(Cl)c1C#N | inactive
30 | CS(=O)(=O)N(Cc1ccco1)CC(O)Cn1c2ccccc2c2ccccc21 (stereo not given) | inactive
31 | Clc1ccc(-c2nc3sccn3c2C=NOCc2ccc(Cl)c(Cl)c2)cc1 | inactive
32 | CO[C@H]1C=CC=C(C)C(=O)NC2=CC(=O)C(NCCN(C)C)=C(C[C@@H](C)C[C@H](OC)[C@@H](O)[C@@H](C)C=C(C)[C@@H]1OC(N)=O)C2=O | 935 nM (active)
33 | O=C(O)c1cc(-c2ccccc2)nc2ccccc12 | inactive
34 | N#CC1(c2ccc(NC(=O)c3cccnc3NCc3ccncc3)cc2)CCCC1 | inactive
35 | COCCCCC(=NOCCN)c1ccc(C(F)(F)F)cc1 | inactive
36 | C=CCc1ccc(O)c(-c2ccc(O)c(CC=C)c2)c1 | inactive
37 | COc1cc(O)c2c(c1)C(=O)c1cc(C)cc(O)c1C2=O | inactive
38 | CCc1ccc(C=C2SC(=S)NC2=O)cc1 | inactive
39 | COC[C@@H](c1ccc(C(F)(F)F)cc1)N1CCN(C2(C)CCN(C(=O)c3c(C)ncnc3C)CC2)C[C@H]1C | inactive
40 | NC(=O)[C@@H](CCC(F)(F)F)N(Cc1ccc(-c2ncon2)cc1F)S(=O)(=O)c1ccc(Cl)cc1 | inactive
